Test results: PubChem BioAssay (Tox21)
Results filed as inconclusive are left out. Calls of active or inactive are those of the source. Unless noted, calls come from the whole dose curve; as a rule, active = well fitted curve in the direction sought with a large enough effect in the repeat runs; inconclusive = weak or mixed curves; inactive = no such curve, though single readings can be large; an effect the other way counts as inactive or inconclusive.

Columns and labels:
[1] = qHTS RealTime-Glo MT Cell Viability Assay in HEK293 cells - 8 hour (AID 1224887); note: top concentration of the series differs between compounds; nearly all actives have a fitted effect of over 50% in size
Method in brief: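 Measured as luminescence from the same continuously cultured HEK293 wells at successive time points (0, 8, 16, 24, 32, 40 h) after compound addition. Reagent present from seeding; dosing at 5 h; incubation 37 C.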

[2] = A CellTox Green Cytotoxicity Assay to monitor cytotoxicity in HEK293 cells - 16 hour (AID 1224888); note: nearly all actives have a fitted effect of over 35% in size
Method in brief: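 Homogeneous no-lysis format: HEK293 cell suspension mixed with CellTox Green reagent, seeded, incubated 5 h at 37 C/5% CO2, then dosed by pintool with compound in DMSO.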

[3] = qHTS RealTime-Glo MT Cell Viability Assay in HepG2 cells - 0 hour (AID 1224889); note: nearly all actives have a fitted effect of over 50% in size
Method in brief: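 Cells + NanoLuc/prosubstrate dispensed (600 cells/well) → 5 h at 37 C/5% CO2 → compounds in DMSO transferred → 40 h incubation at 37 C, luminescence read at 0, 8, 16, 24, 32, 40 h.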

[4] = qHTS assay to identify small molecule antagonists of the estrogen receptor alpha (ER-alpha) signaling pathway using the BG1 cell line in the presence of 0.1 nM 17-beta-estradiol - cell viability counter screen (AID 1259241); note: nearly all actives have a fitted effect of over 40% in size
Method in brief: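 Live-cell protease activity (CellTiter-Fluor fluorescence, 30 min) was read in the same wells after VM7Luc4E2 cells had been exposed to compounds with 0.1 nM 17beta-estradiol for 22 hr at 37C.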

[5] = qHTS assay to identify small molecule antagonists of the androgen receptor (AR) signaling pathway using the MDA cell line in the presence of 0.5 nM R1881 - cell viability counter screen (AID 1259242); note: nearly all actives have a fitted effect of over 45% in size
Method in brief: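 Human breast carcinoma MDA-kb2 cells, cultured without CO2, receive compounds alongside 0.5 nM (final) R1881 agonist. After 16 hr at 37C, viability is taken as live-cell protease signal.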

[6] = molecular target: Androgen receptor (Homo sapiens) (UniProt P10275); assay: qHTS assay to identify small molecule antagonists of the androgen receptor (AR) signaling pathway using the MDA cell line in the presence of 0.5 nM R1881 (AID 1259243); note: nearly all actives have a fitted effect of over 50% in size
Sequence of Androgen receptor (Homo sapiens) (P10275 whole entry, looked up): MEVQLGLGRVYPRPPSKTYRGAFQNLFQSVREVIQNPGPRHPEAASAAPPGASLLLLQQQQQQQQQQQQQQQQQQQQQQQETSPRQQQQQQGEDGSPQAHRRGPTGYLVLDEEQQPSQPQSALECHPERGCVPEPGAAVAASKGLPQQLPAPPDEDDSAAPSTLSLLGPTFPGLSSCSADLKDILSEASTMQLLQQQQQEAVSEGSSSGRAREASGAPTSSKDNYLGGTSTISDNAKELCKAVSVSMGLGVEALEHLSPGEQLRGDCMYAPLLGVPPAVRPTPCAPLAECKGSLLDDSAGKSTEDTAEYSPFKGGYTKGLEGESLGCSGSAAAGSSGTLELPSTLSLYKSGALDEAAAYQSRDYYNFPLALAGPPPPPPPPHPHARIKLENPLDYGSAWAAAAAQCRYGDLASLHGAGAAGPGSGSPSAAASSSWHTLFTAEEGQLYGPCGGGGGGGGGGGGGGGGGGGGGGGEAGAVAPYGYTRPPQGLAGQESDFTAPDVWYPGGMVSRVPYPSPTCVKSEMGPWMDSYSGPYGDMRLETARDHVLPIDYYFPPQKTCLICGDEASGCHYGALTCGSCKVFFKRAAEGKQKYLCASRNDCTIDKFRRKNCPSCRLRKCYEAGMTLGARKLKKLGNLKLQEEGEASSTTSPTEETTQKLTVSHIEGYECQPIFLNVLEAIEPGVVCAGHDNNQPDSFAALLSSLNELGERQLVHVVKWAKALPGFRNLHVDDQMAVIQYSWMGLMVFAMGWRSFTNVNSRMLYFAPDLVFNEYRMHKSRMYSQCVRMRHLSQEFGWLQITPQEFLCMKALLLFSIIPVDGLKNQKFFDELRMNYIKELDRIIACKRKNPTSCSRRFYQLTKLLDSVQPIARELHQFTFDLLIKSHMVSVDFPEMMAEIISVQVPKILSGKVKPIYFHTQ
Method in brief: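 Cells: MDA-kb2 (MMTV-luc). Stimulus: 0.5 nM R1881. Time: 16 hr, 37C, no CO2. Detection: ONE-Glo luminescence after 30 min at RT.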

[7] = qHTS assay to identify small molecule HDAC inhibitors (AID 1259364);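 note: wild-type HCT-116 cells with endogenous class I/II HDAC activity; top concentration of the series differs between compounds; nearly all actives have a fitted effect of over 45% in size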
Method in brief: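 After a 2 hr compound incubation (37C, 5% CO2), HCT-116 cells seeded at 1,500/well the day before received HDAC-Glo reagent; signal read as luminescence after 30 min at room temperature.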

[8] = qHTS assay to identify small molecule HDAC inhibitors - cell viability counter screen (AID 1259365); note: series mostly up to about 92 µM; nearly all actives have a fitted effect of over 50% in size
Method in brief: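 HCT-116 (wild type), 1,500 cells/well, overnight 37C/5% CO2; compound in DMSO 2hr; CellTiter-Glo 30min RT; luminescence read.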

[9] = qHTS assay to identify small molecule agonists of the sonic hedgehog signaling (Shh) pathway - cell viability counter screen (AID 1259366); note: nearly all actives have a fitted effect of over 50% in size
Method in brief: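 CellTiter-Fluor fluorescence read-out, 1 hr at 37C, added after 23hr compound exposure. Cells: 3T3 Gli1-Luc, an NIH/3T3 clone with stably integrated Gli1-Luc reporter, plated 4hr before compound.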

[10] = qHTS assay to identify small molecule antagonists of the sonic hedgehog signaling (Shh) pathway - cell viability counter screen (AID 1259367); note: nearly all actives have a fitted effect of over 55% in size
Method in brief: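 Cytotoxicity was assessed in parallel with Shh reporter activity by measuring live-cell protease fluorescence (CellTiter-Fluor) in NIH/3T3 cells stably carrying Gli1-Luc, treated with compound under conditioned medium stimulation for 23 hr plus 1 hr reagent incubation.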

[11] = qHTS assay to identify small molecule agonists of the sonic hedgehog signaling (Shh) pathway (AID 1259368; calls by dose curve;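 note: NIH/3T3-derived 3T3Gli1-Luc cells carrying a stable Gli1-driven firefly luciferase reporter; series mostly up to about 92 µM; nearly all actives have a fitted effect of over 15% in size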)
Method in brief: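 Stable NIH/3T3 Gli1-Luc reporter clone; 24 hr cpd exposure after a 4 hr settling period; luminescence endpoint.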

[12] = molecular target: Estrogen receptor beta (Homo sapiens) (UniProt Q92731); assay: qHTS assay to identify small molecule agonists of the estrogen receptor beta (ER-beta) signaling pathway (AID 1259377; active = well fitted activation curve with a large enough effect in the signal ratio in the repeat runs, not every such curve was filed as active; the % refers to the signal ratio)
Sequence of Estrogen receptor beta (Homo sapiens) (Q92731 whole entry, looked up): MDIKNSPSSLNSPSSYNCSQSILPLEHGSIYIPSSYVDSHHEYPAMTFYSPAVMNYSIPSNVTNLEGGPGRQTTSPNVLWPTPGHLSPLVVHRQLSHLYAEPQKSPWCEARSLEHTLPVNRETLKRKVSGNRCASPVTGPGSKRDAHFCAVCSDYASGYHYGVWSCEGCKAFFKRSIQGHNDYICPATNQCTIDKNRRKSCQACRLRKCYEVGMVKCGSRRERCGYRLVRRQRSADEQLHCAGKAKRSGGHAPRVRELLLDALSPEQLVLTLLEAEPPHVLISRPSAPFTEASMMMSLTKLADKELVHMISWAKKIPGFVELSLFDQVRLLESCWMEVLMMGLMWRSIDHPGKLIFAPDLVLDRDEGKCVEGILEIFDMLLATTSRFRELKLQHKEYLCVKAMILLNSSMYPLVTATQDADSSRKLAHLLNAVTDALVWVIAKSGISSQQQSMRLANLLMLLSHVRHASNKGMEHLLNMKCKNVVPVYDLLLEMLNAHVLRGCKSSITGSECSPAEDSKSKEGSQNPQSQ
Method in brief: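 Beta-lactamase reporter readout: fluorescence of LiveBLAzer B/G FRET substrate after 2 h at room temperature, following 16 h compound treatment of ER-beta-UAS-bla HEK293T cells at 37C in 2% charcoal-stripped FBS medium.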

[13] = molecular target: Estrogen receptor beta (Homo sapiens) (UniProt Q92731); assay: qHTS assay to identify small molecule antagonists of the estrogen receptor beta (ER-beta) signaling pathway (AID 1259378; active = well fitted inhibition curve with a large enough effect in the signal ratio in the repeat runs, not every such curve was filed as active; the % refers to the signal ratio)
Method in brief: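 ER-beta-UAS-bla HEK293T (GripTite) cells in 2% charcoal-stripped FBS medium were preincubated 6 hr at 37C, dosed with compound, then stimulated with 1 nM E2 (final) for 16 hr; beta-lactamase reporter read by B/G FRET fluorescence after 2 hr substrate loading.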

[14] = qHTS assay to identify small molecule agonists of the androgen receptor (AR) signaling pathway in the presence of an antagonist - cell viability counter screen (AID 1259379);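 note: MDA-kb2 human breast cancer cells carrying an MMTV luciferase reporter; series mostly up to about 92 µM; nearly all actives have a fitted effect of over 25% in size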
Method in brief: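 Counter screen for cell viability run in parallel with the AR agonist-mode luciferase assay. MDA-kb2 cells were co-treated with nilutamide (3.0uM final) and compounds, then incubated 16 hr at 37C, and CellTiter-Fluor fluorescence was measured.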

[15] = qHTS assay to identify small molecule agonists of the estrogen receptor beta (ER-beta) signaling pathway - cell viability counter screen (AID 1259380); note: nearly all actives have a fitted effect of over 30% in size
Method in brief: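 In this qHTS counter screen, HEK293T cells carrying an ER-beta/UAS beta-lactamase reporter, grown in 2% charcoal-stripped FBS, received compound for 16 hr; ATP-based CellTiter-Glo luminescence was then read after 30 min at room temperature.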

[16] = molecular target: Androgen receptor (Homo sapiens) (UniProt P10275); assay: qHTS assay to identify small molecule agonists of the androgen receptor (AR) signaling pathway in the presence of an antagonist (AID 1259381; calls by dose curve; note: nearly all actives have a fitted effect of over 15% in size)
Method in brief: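 AR antagonist background: nilutamide 3.0uM final. Cell line: MDA-kb2, MMTV-driven luciferase, responsive to both AR and GR. Exposure 16hr, 37C, no CO2; ONE-Glo luminescence.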

[17] = A CellTox Green Cytotoxicity Assay to monitor cytotoxicity in HepG2 cells - 8 hour (AID 1224890); note: nearly all actives have a fitted effect of over 45% in size
Method in brief: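 Fluorescent DNA-binding dye, 600 HepG2 cells/well, 5 h preincubation then compound in DMSO; same plates read at 0–40 h, 37 C.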

[18] = qHTS assay to identify small molecule phospholipidosis (PLD) inducers (AID 1259344; active = well fitted curve in the direction sought with a large enough effect; an effect the other way counts as inactive or inconclusive)
Method in brief: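 Cells (HepG2, 900 per well) attach for 4 h, receive LipidTOX Red and compound together, incubate 24 h at 37 C, are fixed 30 min with paraformaldehyde/Hoechst, then imaged at one site per well.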

[19] = qHTS assay to identify small molecule antagonists of the sonic hedgehog signaling (Shh) pathway (AID 1259369; calls by dose curve; note: nearly all actives have a fitted effect of over 45% in size)
Method in brief: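 Gli1 transcriptional reporter (firefly Luc) in NIH/3T3 background, conditioned-medium activated. 24hr exposure, luminescence endpoint.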

[20] = molecular target: Estrogen receptor (Homo sapiens) (UniProt P03372); assay: qHTS assay to identify small molecule antagonists of the estrogen receptor alpha (ER-alpha) signaling pathway using the BG1 cell line in the presence of 0.1 nM 17-beta-estradiol (AID 1259244); note: nearly all actives have a fitted effect of over 50% in size
Sequence of Estrogen receptor (Homo sapiens) (P03372 whole entry, looked up): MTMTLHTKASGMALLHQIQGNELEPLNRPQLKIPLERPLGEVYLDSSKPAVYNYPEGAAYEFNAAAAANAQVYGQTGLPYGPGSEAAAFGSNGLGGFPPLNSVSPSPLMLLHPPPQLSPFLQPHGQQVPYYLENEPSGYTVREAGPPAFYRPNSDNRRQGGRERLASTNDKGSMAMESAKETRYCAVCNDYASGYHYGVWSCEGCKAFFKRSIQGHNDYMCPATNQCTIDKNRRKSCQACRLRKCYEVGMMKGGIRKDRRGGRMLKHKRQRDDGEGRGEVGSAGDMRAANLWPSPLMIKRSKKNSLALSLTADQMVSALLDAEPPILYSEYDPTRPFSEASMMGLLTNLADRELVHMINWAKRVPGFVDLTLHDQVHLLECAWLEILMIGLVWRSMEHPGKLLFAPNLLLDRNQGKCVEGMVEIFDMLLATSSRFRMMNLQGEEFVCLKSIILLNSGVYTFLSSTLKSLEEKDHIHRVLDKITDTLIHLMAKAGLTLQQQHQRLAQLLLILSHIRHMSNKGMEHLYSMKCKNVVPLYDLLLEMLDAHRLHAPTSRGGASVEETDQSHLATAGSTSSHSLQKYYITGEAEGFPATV
Method in brief: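 Seeding of stripped-serum-adapted VM7Luc4E2 cells, 24 h attachment, compound transfer, then 0.1 nM final 17beta-estradiol; after 22 h incubation, ONE-Glo reagent and luminescence reading.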

Measured: Potency

CC(=O)CC(=O)Nc1ccc(C)cc1C
not listed: [17] | [18] | [19] | [20]
inactive: all other assays above

CN1CCOC(c2ccccc2)c2ccccc2C1 (stereo not given)
not listed: [6] | [9] | [10] | [13] | [16] | [20]
inactive: all other assays above

CC(N)CCCC(C)(C)O (stereo not given)
not listed: [6] | [15] | [16] | [19] | [20]
inactive: all other assays above

C=CCCCCCCCC
not listed: [6] | [9] | [12] | [13] | [16] | [18] | [20]
inactive: all other assays above

COS(=O)(=O)O
not listed: [6] | [10] | [16] | [18] | [20]
inactive: all other assays above

OCC(O)CN1CCN(c2ccccc2)CC1 (stereo not given)
not listed: [6] | [12] | [13] | [16] | [20]
inactive: all other assays above

CCOCCOCC
not listed: [6] | [9] | [14] | [16] | [18]
inactive: all other assays above

CC(=O)O[Si](C)(OC(C)=O)OC(C)=O
not listed: [6] | [16] | [18] | [20]
inactive: all other assays above

c1ccc(B(c2ccccc2)c2ccccc2)cc1
not listed: [6] | [7] | [12] | [13] | [15] | [16] | [18]
inactive: all other assays above

CC(C)=CCC[C@@](C)(O)[C@H]1CC=C(C)CC1
not listed: [6] | [12] | [13] | [16] | [20]
inactive: all other assays above

Cn1c(=O)c2[nH]c(Br)nc2n(C)c1=O
not listed: [6] | [10] | [13] | [16] | [20]
inactive: all other assays above

CCCCOC(=O)C(C)O (stereo not given)
not listed: [6] | [9] | [12] | [13] | [16] | [18] | [19]
inactive: all other assays above
